This note sets out measurements from PubChem BioAssay (EPA / NIEHS).

Inconclusive results are not listed. Calls of active or inactive are those of the source. Rule for the calls: active = hit-call score of the fitted dose curve at least 0.9, where 1 is the maximum; inconclusive = response in the unintended direction; inactive = score below 0.9.

A short description of this experiment: ATG_M_19_TRANS: Attagene TRANS-FACTORIAL HepG2 Assay for M19 Transcription Factor (Internal Marker) (AID 2282974). As to conditions: HepG2 Attagene TRANS-FACTORIAL M19 internal marker reporter. As for the experimental part:
ATG_TRANS is a cell-based, multiplexed-readout assay that uses HepG2, a human liver cell line, with measurements taken at 24 hours after chemical dosing in a 24-well plate.ATG_M_19_TRANS is one of 30 assay component(s) measured or calculated from the ATG_TRANS assay. It is designed to make measurements of mRNA induction, a form of inducible reporter, as detected with fluorescence intensity signals by Reverse transcription polymerase chain reaction (RT-PCR) and Capillary electrophoresis technology.Data from the assay component ATG_M_19_TRANS was analyzed into 1 assay endpoint. This assay endpoint, ATG_M_19_TRANS, was analyzed in the positive analysis fitting direction relative to DMSO as the negative control and baseline of activity. Using a type of inducible reporter, measures of mRNA for gain-of-signal activity can be used to understand the background control at the transcription factor-level as they relate to the gene . Furthermore, this assay endpoint can be referred to as a secondary readout, because this assay has produced multiple assay endpoints where this one serves a background control function. To generalize the intended target to other relatable targets, this assay endpoint is annotated to the background measurement intended target family, where the subfamily is internal marker.
Human liver HepG2 cells are transiently transfected with multiple reporter transcription units (MRTUs) in 6-well plates using FuGene 6 reagent (Roche; 3 ml FuGene/1 mg DNA). The MRTU constructs are regulated by a cis-regulating element (promoter). […] A major difference between the CIS and TRANS system is that in CIS activities of endogenous TFs are measured, whereas the TRANS assay evaluates changes in activities of exogenous, chimeric NR-Gal4 proteins. […] At the end of 24 hour incubation, total RNA was isolated using TriZol reagent (Invitrogen). The isolated RNA is then reverse-transcribed using oligo(dT) primer and Mo-MLV reverse transcriptase (Invitrogen) with DNAse I (Ambion) treatment for 30 min. The one-tenth of the produced cDNA was amplified by PCR using Taq DNA polymerase (Invitrogen) and two reporter sequence-specific primers. The PCR products were fluorescently labeled by primer extension with 6-arboxyfluorescein (6-FAM) 5'-labeled reporter sequence-specific primer (2 min at 95 C, 20 s at 68 C and 10 min at 72 C) and these products were digested with 5U of HpaI (New England Biolabs) for 2h at 37 C. The fragments were purified using Qiaquick PCR columns (Qiagen), analyzed on an ABI 3130xL genetic analyzer (Applied Biosystems) with peak positions identified by using a set of X-rhodamine (ROX)-labeled MapMarker1000 molecular weight standards (BioVentures). The raw capillary electrophoresis data was processed using Attagraph software (Attagene).
Consider `O=C(OCCCCCOC(=O)c1ccccc1)c1ccccc1`, for which the outcome was inactive.

On to `O=c1c(O)c(-c2ccc(O)c(O)c2)oc2cc(O)cc(O)c12`, for which the result was inactive.

Regarding `NCCO`, the outcome was inactive.

Turning to `COc1ccc2c(c1)c(CC(=O)O)c(C)n2C(=O)c1ccc(Cl)cc1`, the call was inactive.

As for `CCOC(=O)C(C)(C)Oc1ccc(Cl)cc1`, the call was inactive.

For the compound `CCCCCC(=O)O`, the call was inactive.

For `CNCc1cc(F)ccc1Oc1ccc(Cl)c(Cl)c1`, the compound was called inactive.

On to `O=c1[nH]cc(F)c(=O)[nH]1`, for which the compound was classed as inactive.

As to `C[Si]1(C)O[Si](C)(C)O[Si](C)(C)O[Si](C)(C)O1`, the compound was called inactive.

Regarding `Cc1oc(-c2ccccc2)nc1CCOc1cccc2c1ccn2CCC(=O)O`, the call was inactive.

For the compound `C=CCc1ccc(O)c(OC)c1`, the result was inactive.

`CN[C@H]1CC[C@@H](c2ccc(Cl)c(Cl)c2)c2ccc(S(N)(=O)=O)cc21`: the compound was classed as inactive.

`CCCCCCCCCCC`: the result was inactive.

As for `COc1cccc2c1C(=O)c1c(O)c3c(c(O)c1C2=O)C[C@@](O)(C(=O)CO)C[C@@H]3O[C@H]1C[C@H](N)[C@H](O)[C@H](C)O1`, the call was inactive.

Take `NS(=O)(=O)c1cc2c(cc1Cl)NCNS2(=O)=O`: the outcome was inactive.

Regarding `CCOc1ccc2c(c1)C(C)=CC(C)(C)N2`, the compound was classed as inactive.

With `Cc1cccc(C)c1O`, the compound was called inactive.

On to `OC[C@@H](O)[C@@H](O)[C@H](O)[C@H](O)CO`, for which the result was inactive.

Regarding `CCCCCCC(=O)OCC`, the call was inactive.

As for `O=[N+]([O-])C(CO)(CO)CO`, the outcome was inactive.

As for `CCCCCCCCCCCC(=O)OC`, the compound was classed as inactive.

As for `CCc1c(C(=O)NN2CCCCC2)nn(-c2ccc(Cl)cc2Cl)c1-c1ccc(Br)cc1`, the compound was called inactive.

For `NC(=O)Cn1c(=O)cc(CCN2CCN(c3nccc4sccc34)CC2)c2ccc(F)cc21`, the compound was called inactive.

On to `c1cc(-c2ccncc2)ccn1`, for which the call was inactive.

Take `C=CCOC(=O)c1ccccc1C(=O)OCC=C`: the result was inactive.

For the compound `CCCCCCCCCCCCCCCCCC(=O)O`, the compound was classed as inactive.

As to `COc1cc(-c2nc(NC(=O)c3cc4cc(C)cc(C)c4n3CC(=O)O)sc2CCC2CCCCC2)c(OC)cc1Cl`, the result was inactive.

On to `Cc1ccc(Cl)cc1`, for which the compound was called inactive.

In the case of `Cc1c(C(=O)O)c(O)cc2c1C(=O)c1c(O)c([C@@H]3O[C@H](CO)[C@@H](O)[C@H](O)[C@H]3O)c(O)c(O)c1C2=O`, the compound was called inactive.

For the compound `COCCOCCOC`, the call was inactive.

Consider `CCCCc1ccc2c(n1)[C@@H](c1ccc(OC)cc1C[C@H](C)C(=O)O)[C@H](C(=O)O)[C@H]2c1ccc2c(c1)OCO2`, for which the outcome was inactive.

As for `COc1ccc(S(=O)(=O)N2C(=O)[C@@](c3ccccc3OC)(N3C[C@H](O)C[C@H]3C(=O)N(C)C)c3cc(Cl)ccc32)c(OC)c1`, the call was inactive.

For the compound `O=C(O)Cc1ccccc1Nc1c(Cl)cccc1Cl`, the compound was classed as inactive.

For `CCCCOC(=O)CCCCCCCCC(=O)OCCCC`, the result was inactive.

As for `COc1cc(/C=C/C(=O)CC(=O)/C=C/c2ccc(O)c(OC)c2)ccc1O`, the outcome was inactive.

As for `Cc1ccc2ncccc2c1`, the call was inactive.

Turning to `O=C(O)CCCCC(=O)O`, the result was inactive.

Take `COc1cc(C=O)ccc1O`: the result was inactive.

Regarding `COc1ccc(C)cc1N`, the call was inactive.

Take `CCCCCCCCCCCCCO`: the outcome was inactive.
